This is a sample that favours compounds with a hit; in the whole collection about 27% have one here.
CYP2C9 act = CYP2C9 (human) activation; P11712; recombinant CYP2C9, luciferin-H conversion, luminescence; stronger effect = higher value; factor 1 = untreated enzyme, 0 = blocked; activation factor at 5 µM; 96,000 tested, 1.4% active; AID 1024;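 active means activation factor of 2 or more for CYP2C9 at a 5 µM dose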;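 further: 0 = sulfaphenazole-blocked wells and 1 = vehicle-only wells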
Target sequence (P11712 whole entry, looked up): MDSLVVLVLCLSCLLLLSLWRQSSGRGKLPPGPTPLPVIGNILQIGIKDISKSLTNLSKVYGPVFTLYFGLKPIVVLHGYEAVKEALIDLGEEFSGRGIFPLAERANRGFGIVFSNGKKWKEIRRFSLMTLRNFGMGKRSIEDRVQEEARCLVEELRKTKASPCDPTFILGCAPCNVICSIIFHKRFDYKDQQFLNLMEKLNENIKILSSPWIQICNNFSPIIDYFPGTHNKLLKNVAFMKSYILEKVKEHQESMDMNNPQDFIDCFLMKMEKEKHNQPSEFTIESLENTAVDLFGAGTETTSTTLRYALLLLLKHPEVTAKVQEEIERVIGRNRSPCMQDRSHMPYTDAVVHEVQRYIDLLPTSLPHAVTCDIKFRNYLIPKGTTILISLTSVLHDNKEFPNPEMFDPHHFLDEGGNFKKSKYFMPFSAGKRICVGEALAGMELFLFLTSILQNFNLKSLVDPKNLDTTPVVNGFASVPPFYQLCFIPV
CYP2C19 inh = blocks human cytochrome P450 2C19 | P33261 | CYP2C19 Supersomes, luciferin-H EGE luminescence, 30 min | inhibition, % at 5 µM | 96,000 tested, 21% active;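 active means CYP2C19 inhibition above a set limit at 5 µM in the primary screen, cut at about 50% in these data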;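 further: plate controls were negative control wells for no effect and 2.5 mM tranylcypromine positive control for full effect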
CYP2C19 activ = activators of human cytochrome P450 2C19; P33261; recombinant CYP2C19, luciferin-H EGE luminescence; stronger effect = higher value; 0 = fully inhibited enzyme, 1 = untreated enzyme; activation factor at 5 µM; 96,000 tested, under 10 active;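 active means activation factor of at least 2 at 5 µM in the primary screen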;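 further: 0 = wells with 2.5 mM tranylcypromine and 1 = vehicle-only wells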
sEH activator = increases human soluble epoxide hydrolase activity | 91,000 tested, 0.04% active | P34913 | purified human sEH enzymatic activity, activator screen | activation, % at 2 µM; in the data active means activation above about 37%
CYP2C9 inh = human CYP2C9 inhibition; inhibition, % at 5 µM; 96,000 tested, 20% active; CYP2C9 Supersomes, luciferin-H conversion, luminescence;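 active means blocking of liver enzyme CYP2C9 beyond about 50% at 5 µM, limit read from the data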
sEH inhibitor = soluble epoxide hydrolase (human) inhibition; 91,000 tested, 0.34% active; recombinant human sEH enzymatic activity assay; P34913; AID 707; inhibition, % at 2 µM; in the data active means inhibition above about 80%
Starred values were filed as active, the others as inactive.

For CCOc1ccccc1CNc1ccc(N2CCOCC2)c(C(=O)O)c1 the results were CYP2C9 act 1, CYP2C19 inh -1.8, CYP2C19 activ 1, sEH activator -2.4, CYP2C9 inh 0.7 and sEH inhibitor 2.1.
CC1=C(C(=O)OCC2CCCO2)C(c2ccncc2)C2=C(CC(C)(C)CC2=O)N1 (stereo unspecified) was read as CYP2C9 act 0.8, CYP2C19 inh 57.4*, CYP2C19 activ 0.4, sEH activator 5.6, CYP2C9 inh 22.4 and sEH inhibitor -7.5.
COc1ccc(Cc2nnc(SCc3nc4ccccc4c(=O)[nH]3)n2C)cc1 was read as CYP2C9 act 0.4, CYP2C19 inh 9.2, CYP2C19 activ 0.9 and CYP2C9 inh 61.8*.
`COc1ccc(Cn2nnnc2C(c2cccs2)N2CCN(c3ccc([N+](=O)[O-])cc3)CC2)cc1` (stereo unspecified) gave CYP2C9 act 0.3, CYP2C19 inh 62.6*, CYP2C19 activ 0.4, sEH activator -1.5, CYP2C9 inh 73.2* and sEH inhibitor 5.0.
`O=C(Nc1ccccc1C(=O)N1CCOCC1)C1CCCO1` (stereo unspecified) gave CYP2C9 act 1.2, CYP2C19 inh -6.8, CYP2C19 activ 1.1, sEH activator 3.5, CYP2C9 inh -15.7 and sEH inhibitor -3.4.
C/C(=N/NC(=O)c1ccccn1)c1ccco1 was read as CYP2C9 act 0.8, CYP2C19 inh 56.8*, CYP2C19 activ 0.4, sEH activator 2.7, CYP2C9 inh 18.9 and sEH inhibitor -3.5.
For CCN1C(=O)N(c2ccc(Cl)cc2)C(C)=CC1(C)C the results were CYP2C9 act 0.9, CYP2C19 inh 25.8, CYP2C19 activ 0.7, sEH activator 2.6, CYP2C9 inh 10.6 and sEH inhibitor 0.3.
Screening CCN(CCO)c1ncnc2c1sc1nc(CC(C)C)c3c(c12)CC(C)(C)OC3 returned CYP2C9 act 0.3, CYP2C19 inh 19.7, CYP2C19 activ 0.8, sEH activator 16.1, CYP2C9 inh 68.7* and sEH inhibitor -14.6.
For CC1CCCCC1NS(=O)(=O)c1ccc(-n2cnnn2)cc1 (stereo unspecified) the results were CYP2C9 act 1, CYP2C19 inh 88.2*, CYP2C19 activ 0.1, sEH activator -8.4, CYP2C9 inh 0.5 and sEH inhibitor 7.2.
Screening COc1cccc(CN2CCN(CC(=O)Nc3ccccc3Cl)CC2)c1 returned CYP2C9 act 0.6, CYP2C19 inh 40.7, CYP2C19 activ 0.6, sEH activator 4.8, CYP2C9 inh 35.4 and sEH inhibitor -4.5.
Screening CCc1cc2cc(C)ccc2nc1SCC(=O)N1CCN(C(=O)c2ccco2)CC1 returned CYP2C9 act 0.3, CYP2C19 inh 41.2, CYP2C19 activ 0.6, sEH activator -6.9, CYP2C9 inh 70.3* and sEH inhibitor 8.8.
Screening O=C(O)[C@@H]1CCCC[C@@H]1C(=O)N1CCc2ccccc2C1CN1C(=O)c2ccccc2C1=O (stereo partly specified) returned CYP2C9 act 1.1, CYP2C19 inh -6.8, CYP2C19 activ 1.1 and CYP2C9 inh -7.9.
COC(=O)COc1ccc2c(-c3cccc([N+](=O)[O-])c3)cc(=O)oc2c1 was read as sEH activator 2.1 and sEH inhibitor -0.9.
`Cc1nc(-c2coc3c(CN(C)C)c(O)ccc3c2=O)cs1` gave CYP2C9 act 0.9, CYP2C19 inh 3.1, CYP2C19 activ 1, sEH activator -49.8, CYP2C9 inh 5.2 and sEH inhibitor 49.1.
For Cn1cccc1-c1nc2ccc(NC(=O)c3cccs3)cc2[nH]1 the results were CYP2C9 act 0.2, CYP2C19 inh 72.8*, CYP2C19 activ 0.3, sEH activator -11.2, CYP2C9 inh 78.5* and sEH inhibitor 9.2.
Cc1cccc(N/C=C/C(=C(C#N)C#N)N(C)C)c1 was read as CYP2C9 act 0.1, CYP2C19 inh 76.1*, CYP2C19 activ 0.2, sEH activator 8.9, CYP2C9 inh 87.4* and sEH inhibitor -6.5.
`O=S(=O)(Cc1cc(Sc2ccc(Cl)cc2)nc(-c2ccccc2)n1)c1ccccc1` gave CYP2C9 act 0.2, CYP2C19 inh 65.3*, CYP2C19 activ 0.3, sEH activator 8.9, CYP2C9 inh 80.6* and sEH inhibitor -10.4.
Screening CCN(CCCNC(=O)CCn1c(=O)[nH]c2ccccc2c1=O)c1cccc(C)c1 returned CYP2C9 act 0.8, CYP2C19 inh 66.8*, CYP2C19 activ 0.3, sEH activator -0.8, CYP2C9 inh 24.2 and sEH inhibitor -1.6.
`COc1ccc(OC)c(N=CC2=C(O)CC(C)(C)CC2=O)c1` gave CYP2C9 act 1.2, CYP2C19 inh 3.1, CYP2C19 activ 1, sEH activator 7.7, CYP2C9 inh -18.1 and sEH inhibitor -6.7.
Screening O=C(Nc1ccc(Cl)c(Cl)c1)OCc1cccnc1 returned CYP2C9 act 0.5, CYP2C19 inh 63.6*, CYP2C19 activ 0.4 and CYP2C9 inh 46.6.
Screening O=C(Nc1ccccc1)N(O)c1ccc(Cl)cc1 returned CYP2C9 act 0.4, CYP2C19 inh 80.1*, CYP2C19 activ 0.2, sEH activator -10.4, CYP2C9 inh 61.0* and sEH inhibitor 10.0.
For COC(=O)CSc1nnc(CNC(=O)c2ccccc2OC)n1-c1ccc(OC)cc1 the results were CYP2C9 act 1, CYP2C19 inh -10.6, CYP2C19 activ 1.1, sEH activator -5.7, CYP2C9 inh -2.9 and sEH inhibitor 4.1.
`CN(C)S(=O)(=O)c1cccc(C(=O)OCC(=O)NCc2ccccc2)c1` gave CYP2C9 act 1, CYP2C19 inh -7.0, CYP2C19 activ 1.1, sEH activator -4.6, CYP2C9 inh 3.1 and sEH inhibitor 6.7.
For COC(=O)c1cn(NC(=O)c2ccncc2)c(=O)c2ccccc12 the results were CYP2C9 act 0.4, CYP2C19 inh 37.4, CYP2C19 activ 0.6 and CYP2C9 inh 62.4*.
For O=C(NCCC1=CCCCC1)c1ccc(Br)o1 the results were CYP2C9 act 0.4, CYP2C19 inh 90.4*, CYP2C19 activ 0.1, sEH activator -15.5, CYP2C9 inh 58.8* and sEH inhibitor 13.7.
Screening CCOc1ccc(C(=O)NCc2ccccn2)cc1 returned CYP2C9 act 1.2, CYP2C19 inh -16.7, CYP2C19 activ 1.2 and CYP2C9 inh -16.0.
COC(=O)c1ccc(NC(=O)CSc2nncn2C)cc1 was read as CYP2C9 act 0.9, CYP2C19 inh -3.1, CYP2C19 activ 1, sEH activator 8.2, CYP2C9 inh 10.0 and sEH inhibitor -6.8.
`COc1ccc2cc3cc(C(=O)NCCN4CCN(c5ccccc5F)CC4)oc3nc2c1` gave CYP2C9 act 0.7, CYP2C19 inh 19.5, CYP2C19 activ 0.8, sEH activator 7.0, CYP2C9 inh 31.5 and sEH inhibitor -7.4.
`O=C(CSc1nc(N2CCCCC2)nc(N2CCCCC2)n1)Nc1nccs1` gave CYP2C9 act 0.3, CYP2C19 inh 15.3, CYP2C19 activ 0.8, sEH activator -5.5, CYP2C9 inh 67.4* and sEH inhibitor 10.3.

Screening data: PubChem BioAssay, several laboratories
